{
  "source": "PubChem BioAssay AID2551",
  "about": "(National Center for Advancing Translational Sciences (NCATS), 2010)",
  "note": "Among all 310,000 compounds or so, about 17,000 (5.5%) were called active. Not shown: some 11% with an inconclusive outcome. The sample as a whole holds a higher share of actives than the screen did. Unmarked numbers belong to inactive results. Calls follow the shape of the dose curve; as a rule, active = well fitted inhibition curve with a large enough effect; inconclusive = small, poorly fitted or top-dose-only effect, or effect the other way; inactive = no such curve, though single readings can be large or run the other way. % is scaled to controls: 0 for no effect and ±100 for the full control effect; potency is read from the fitted curve at half-maximal effect.",
  "data": [
    {"target": "Nuclear receptor ROR-gamma (Mus musculus) (UniProt P51450)", "sequence (P51450 whole entry, looked up, the tested form may be a part)": "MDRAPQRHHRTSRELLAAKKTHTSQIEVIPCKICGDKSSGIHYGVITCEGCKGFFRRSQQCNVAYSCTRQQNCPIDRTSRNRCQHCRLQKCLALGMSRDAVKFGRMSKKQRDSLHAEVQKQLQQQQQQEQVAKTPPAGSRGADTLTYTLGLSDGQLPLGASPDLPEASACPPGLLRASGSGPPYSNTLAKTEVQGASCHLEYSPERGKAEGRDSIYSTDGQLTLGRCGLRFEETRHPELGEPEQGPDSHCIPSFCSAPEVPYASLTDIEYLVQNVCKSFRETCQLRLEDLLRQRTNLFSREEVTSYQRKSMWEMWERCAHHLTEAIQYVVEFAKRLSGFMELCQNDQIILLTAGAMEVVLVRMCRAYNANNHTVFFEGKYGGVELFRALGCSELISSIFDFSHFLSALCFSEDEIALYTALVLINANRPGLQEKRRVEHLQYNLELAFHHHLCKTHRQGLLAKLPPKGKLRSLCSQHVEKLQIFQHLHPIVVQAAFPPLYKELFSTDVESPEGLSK", "assay": "qHTS for inhibitors of ROR gamma transcriptional activity; also: nearly all actives have a fitted effect of over 60% in size", "conditions": "Drosophila S2 Gal4-RORgamma UAS-luciferase reporter, 20 h; series mostly up to 53.6 µM; activity change, negative = inhibition: at the top concentration", "summary_of_the_method": "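ROR gamma transcriptional activity was tracked as Gal4-UAS luciferase output in stably transfected Drosophila Schneider cells, with compound added 1 hr before 700 uM copper sulfate induction and a 20 hr ambient-temperature incubation.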", "units": {"activity change, negative = inhibition": "%"}, "values": [
      {"smiles": "Cc1ccc2nc(-c3ccc(NC(=O)CN(C)S(=O)(=O)c4ccccc4)cc3)sc2c1", "Potency": "2000 nM (active)"},
      {"smiles": "O=C(/C=C/c1ccc(Cl)cc1)NCCCn1ccnc1", "activity change, negative = inhibition": -4.51},
      {"smiles": "CCCn1c(C(Cc2ccccc2)NC(=O)COC)nc2ccccc21", "note": "(stereo not given)", "activity change, negative = inhibition": -6.17},
      {"smiles": "COc1ccc(NC(=O)CS(=O)(=O)c2ccccc2)cc1", "activity change, negative = inhibition": 16.7},
      {"smiles": "O=C(c1ccc(Cl)cc1)N1N=C(c2ccccn2)CC1(O)C(F)(F)F", "note": "(stereo not given)", "Potency": "1410 nM (active)"},
      {"smiles": "COC(=O)c1ccc(CSc2ccccc2C)o1", "activity change, negative = inhibition": 23.7},
      {"smiles": "CCOc1ccc2[nH]c(=O)c(CN(CCCO)S(=O)(=O)c3ccc(F)cc3)cc2c1", "activity change, negative = inhibition": 12.8},
      {"smiles": "CCCc1nc2ccccc2c(=O)n1/N=C/c1ccc(O)c(O)c1", "activity change, negative = inhibition": -4.72},
      {"smiles": "Cn1c(Cc2cccs2)nnc1SCC(=O)Nc1ccccc1", "activity change, negative = inhibition": 1.98},
      {"smiles": "N#Cc1c(Cl)nc(-c2cccnc2)nc1-c1ccccc1", "activity change, negative = inhibition": 0.184},
      {"smiles": "O=[N+]([O-])c1ccc(N/N=C/c2ccccc2)cc1", "activity change, negative = inhibition": -1.85},
      {"smiles": "COc1ccccc1NC(=O)[C@H](COCc1ccccc1)NC(=O)OC(C)(C)C", "activity change, negative = inhibition": -0.0777},
      {"smiles": "CN(c1ccc2nc3ccccc3c(=O)n2n1)C1CCCCC1", "Potency": "398 nM (active)"},
      {"smiles": "COc1ccc(Cl)cc1CSc1ncn[nH]1", "activity change, negative = inhibition": -20.7},
      {"smiles": "Cc1n[nH]c(=O)n1-c1ccc(C(C)C)cc1", "activity change, negative = inhibition": 0.121},
      {"smiles": "Cc1cccc(NC(=O)Cc2ccc(Br)cc2)n1", "activity change, negative = inhibition": 37.9},
      {"smiles": "COc1ccc(NC(=O)CCC(=O)Nc2nnc(C3CCCCC3)s2)cc1", "activity change, negative = inhibition": -27.8},
      {"smiles": "CCOC(=O)N1CC=C2C(C#N)=C(N)C(C#N)(C#N)[C@H](c3cccs3)[C@H]2C1", "activity change, negative = inhibition": -18.5},
      {"smiles": "COc1cccc2cc(C(=O)NCc3ccc(C)cc3)c(=N)oc12", "activity change, negative = inhibition": -13.8},
      {"smiles": "Cc1n[nH]c(=O)c2c1nnn2Cc1ccc(F)cc1", "activity change, negative = inhibition": 1.18},
      {"smiles": "CCCCN(CCCC)CCCNC(=O)CN1C(=O)COc2ccc(S(=O)(=O)N3CCC(C)CC3)cc21", "activity change, negative = inhibition": -34.4},
      {"smiles": "CCOc1cc(/C=C2\\SC(N3CCCCC3)=NC2=O)ccc1O", "activity change, negative = inhibition": 18.1},
      {"smiles": "CC(=O)Nc1ccc(OCC(=O)NCc2ccc(C)cc2)cc1", "activity change, negative = inhibition": 12.2},
      {"smiles": "CC(=O)c1ccc(NC(=S)NC(=O)CC(C)C)cc1", "Potency": "12600 nM (active)"},
      {"smiles": "COc1ccc(NC(=O)CCn2ccnc2)c(OC)c1", "activity change, negative = inhibition": -5.83},
      {"smiles": "CN(Cc1ccccc1)C(=O)c1ccc(NC2=NC3CS(=O)(=O)CC3S2)cc1", "note": "(stereo not given)", "activity change, negative = inhibition": -0.867},
      {"smiles": "C=CCNC(=S)NNc1ncnc2sc3c(c12)CC(C)(C)OC3", "Potency": "1260 nM (active)"},
      {"smiles": "CC(C)CC(=O)NC(=S)NCc1ccccc1", "Potency": "5010 nM (active)"},
      {"smiles": "Cc1cc(/C=N/Nc2ccc([N+](=O)[O-])cn2)c(C)n1-c1cccc(C(=O)O)c1", "activity change, negative = inhibition": 18.9},
      {"smiles": "O=C(CCCOc1ccc(Cl)cc1Cl)NNC(=O)C1CCC1", "activity change, negative = inhibition": 8.12}
    ]}
  ]
}
